High-throughput results deposited in PubChem by several laboratories.
In the library only some 4.7% were active in any assay of this set; here they are far more common.
PfHsp90 set2 – inhibits growth of yeast expressing Plasmodium falciparum Hsp90; S. cerevisiae expressing PfHsp90, BacTiter-Glo ATP, 48 h; yeast lacking PDR1 and PDR3 efflux regulators; inhibition, % at 9.4 µM; actives 0.32% (n = 310,000); AID 504621;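 active means every replicate shows inhibition above about 80%, whatever the replicate mean, limit read from the data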
SKKanGAS inh – blocks kanamycin growth of S. pyogenes SKKanGAS strain; inhibition, % at 7.5 µM; BacTiter-Glo, 6 h; actives 1.3% (n = 300,000);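 active means mean replicate score, as percent of positive control median, at least 50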;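 further: strain carries kanamycin resistance gene driven by streptokinase promoter and grows in 40 µg/ml kanamycin; loss of luminescence reflects streptokinase promoter inhibition or plain growth inhibition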
TIM10 inh – TIM10 yeast growth inhibition; S. cerevisiae TIM10 strain growth, BacTiter-Glo luminescence, 24 h; AID 463195; actives 1.4% (n = 330,000); inhibition, % at 10 µM;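 active means inhibition of 40% or more at the single tested concentration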;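 further: wild-type TIM10 isogenic control strain grown at permissive 25 °C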
tim23-1 inh – growth inhibitors of tim23-1 mutant yeast. S. cerevisiae tim23-1 growth, BacTiter-Glo luminescence, 24 h. actives 1.3% (n = 330,000). inhibition, % at 20 µM;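 active means growth inhibition of the mutant yeast at or above 50%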;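 further: temperature-sensitive mutant grown at 25 °C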
tim10-1 inh – tim10-1 yeast growth inhibition; inhibition, % at 20 µM; S. cerevisiae tim10-1 ts strain growth, BacTiter-Glo, 24 h; actives 2.2% (n = 330,000);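 active means inhibition of at least 40%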;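 further: mutant grown at 25 °C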
EBI2 antag – EBI2 (human) antagonism | P32249 | EBI2 beta-arrestin recruitment, luminescence, 7a,25-OHC stimulated | inhibition, % at 5 µM | actives 0.81% (n = 360,000) | AID 651636; in the data active means inhibition above about 38%;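 further: enzyme fragment complementation signal reports receptor beta-arrestin coupling in cells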
Target sequence (P32249 whole entry, looked up, the tested form may be a part): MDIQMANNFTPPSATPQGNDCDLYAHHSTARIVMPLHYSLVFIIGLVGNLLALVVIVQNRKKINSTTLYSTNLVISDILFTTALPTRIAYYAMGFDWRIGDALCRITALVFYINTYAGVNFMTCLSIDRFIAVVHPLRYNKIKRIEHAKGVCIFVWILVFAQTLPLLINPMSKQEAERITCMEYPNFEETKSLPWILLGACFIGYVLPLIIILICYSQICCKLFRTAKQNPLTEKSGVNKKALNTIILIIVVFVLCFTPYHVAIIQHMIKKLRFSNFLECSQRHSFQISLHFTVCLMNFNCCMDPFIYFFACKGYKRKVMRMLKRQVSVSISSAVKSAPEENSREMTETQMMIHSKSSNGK
EBI2 conf – EBI2 (human) antagonism, single concentration confirmation. shares compounds with EBI2 antag. actives 29% (n = 2,400). AID 651997. EBI2 beta-arrestin luminescence, 7a,25-OHC antagonism. inhibition, % at 5 µM;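 active means inhibition of at least 50%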
EBI2 ag – counter-screen for EBI2 antagonists: EBI2 agonist activity. shares compounds with EBI2 antag. EBI2-expressing cells, agonist mode, luminescence, 60 min; 0% vehicle, 100% 7α,25-dihydroxycholesterol control. activation, % at 5 µM. 2,400 tested, under 10 active;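 active means activation of at least 50%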
bGal counter – counter-screen for EBI2 antagonists: E. coli beta-galactosidase inhibition. shares compounds with EBI2 antag. purified beta-galactosidase, luminescent Galacton Star, 15 min. inhibition, % at 5 µM. actives 1% (n = 2,400). AID 652176;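 active means replicate-average signal at least 3 plate SD below neutral wells, shown as high inhibition, flagging enzyme-inhibiting false positives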;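 further: higher means stronger loss of beta-gal luminescence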
Hits are given with their value.

`Cc1cccc(C(=O)N2CCC(c3nc(-c4ccc(S(=O)(=O)N5CCOCC5)cc4)no3)CC2)c1` gave PfHsp90 set2 inactive, SKKanGAS inh inactive, TIM10 inh inactive, tim23-1 inh inactive, tim10-1 inh inactive, EBI2 antag 79, EBI2 conf 54, EBI2 ag inactive and bGal counter inactive.
For Cc1cccc(CSc2nnc(-c3ccccn3)n2N)c1 the results were PfHsp90 set2 inactive, SKKanGAS inh inactive, TIM10 inh inactive, tim23-1 inh inactive, tim10-1 inh inactive and EBI2 antag inactive.
Screening O=C(Nc1ccccc1C(=O)NC1CC1)c1ccccc1 returned PfHsp90 set2 inactive, TIM10 inh inactive, tim23-1 inh inactive, tim10-1 inh inactive and EBI2 antag inactive.
For CCCn1c(SCC(=O)Nc2ccc(S(=O)(=O)N(C)C)cc2)n[nH]c1=O the results were PfHsp90 set2 inactive, SKKanGAS inh inactive, TIM10 inh inactive, tim23-1 inh inactive, tim10-1 inh inactive and EBI2 antag inactive.
Screening O=C(/C=C/c1ccc(Cl)cc1)NCCSc1ccccc1 returned SKKanGAS inh inactive, TIM10 inh inactive, tim23-1 inh inactive, tim10-1 inh inactive, EBI2 antag 59.7, EBI2 conf inactive, EBI2 ag inactive and bGal counter inactive.
For O=c1c2ccccc2n(Cc2ccccc2F)c(=O)n1Cc1ccccc1F the results were SKKanGAS inh inactive, TIM10 inh inactive, tim23-1 inh inactive, tim10-1 inh inactive, EBI2 antag 54, EBI2 conf inactive, EBI2 ag inactive and bGal counter inactive.
Screening O=C(Nc1cc(S(=O)(=O)N2CCCC2)ccc1Cl)c1cc(F)c(F)c(F)c1F returned TIM10 inh inactive, tim23-1 inh inactive, tim10-1 inh inactive and EBI2 antag inactive.
Screening O=C(NCc1ccc(Cl)cc1)c1ccc(S(=O)(=O)N2CCCCC2)cc1 returned TIM10 inh inactive, tim23-1 inh inactive, tim10-1 inh inactive, EBI2 antag 48.5, EBI2 conf inactive, EBI2 ag inactive and bGal counter inactive.
For C/C(=N/NS(=O)(=O)c1ccc(C)cc1)c1cccc(NC(=O)c2cccc(Cl)c2)c1 the results were PfHsp90 set2 inactive, SKKanGAS inh inactive, TIM10 inh inactive, tim23-1 inh inactive, tim10-1 inh inactive and EBI2 antag inactive.
Screening Cc1cc(N)ccc1NC(=O)CN1CCCC1 returned PfHsp90 set2 inactive, SKKanGAS inh inactive, TIM10 inh inactive, tim23-1 inh inactive, tim10-1 inh inactive and EBI2 antag inactive.
O=C1c2ccccc2-n2c1nc1ccccc1c2=O was read as PfHsp90 set2 inactive, SKKanGAS inh inactive, TIM10 inh inactive, tim23-1 inh inactive, tim10-1 inh inactive and EBI2 antag inactive.
Screening COc1ccc([C@@H]2C[C@H](c3ccccc3)Oc3cc(C)cc(C)c32)cc1 returned PfHsp90 set2 inactive, SKKanGAS inh inactive, TIM10 inh inactive, tim23-1 inh inactive, tim10-1 inh inactive and EBI2 antag inactive.
Screening CCOc1ccc(NC(=S)N(CCOC)C(C)c2ccco2)cc1 (stereo not drawn) returned PfHsp90 set2 inactive, SKKanGAS inh inactive, TIM10 inh inactive, tim23-1 inh inactive, tim10-1 inh inactive, EBI2 antag 54.8, EBI2 conf inactive, EBI2 ag inactive and bGal counter inactive.
`CCn1c(SCC(=O)NNC(=O)c2ccc(OC)cc2)nnc1-c1cccnc1` gave PfHsp90 set2 inactive, SKKanGAS inh inactive, TIM10 inh inactive, tim23-1 inh inactive, tim10-1 inh inactive, EBI2 antag 59, EBI2 conf inactive, EBI2 ag inactive and bGal counter inactive.
Screening CC(=O)c1ccc(Nc2ccc(-c3ccccc3F)nn2)cc1 returned SKKanGAS inh inactive, TIM10 inh inactive, tim23-1 inh inactive, tim10-1 inh inactive, EBI2 antag 42.2, EBI2 conf inactive, EBI2 ag inactive and bGal counter inactive.
Screening CCCCNC(=O)C1(C)CCN1C(=O)c1oc2ccccc2c1C (stereo not drawn) returned EBI2 antag inactive.
